Screening results as filed in PubChem.
Rows were chosen to be rich in hits. Some 18% of all compounds tested hit in one or more screens of this group.
TDP1 inh: qHTS Assay for Inhibitors of Tyrosyl-DNA Phosphodiesterase (TDP1); recombinant TDP1, AlphaScreen DNA substrate cleavage; Potency, µM (titrated, usually from 130 µM), actives largely listed as inhibitors; 350,000 tested, 0.28% active; Tyrosyl-DNA phosphodiesterase 1 (Homo sapiens), Q9NUW8; also: nearly all actives have a fitted effect of over 40% in size
Target sequence (Q9NUW8 whole entry, looked up): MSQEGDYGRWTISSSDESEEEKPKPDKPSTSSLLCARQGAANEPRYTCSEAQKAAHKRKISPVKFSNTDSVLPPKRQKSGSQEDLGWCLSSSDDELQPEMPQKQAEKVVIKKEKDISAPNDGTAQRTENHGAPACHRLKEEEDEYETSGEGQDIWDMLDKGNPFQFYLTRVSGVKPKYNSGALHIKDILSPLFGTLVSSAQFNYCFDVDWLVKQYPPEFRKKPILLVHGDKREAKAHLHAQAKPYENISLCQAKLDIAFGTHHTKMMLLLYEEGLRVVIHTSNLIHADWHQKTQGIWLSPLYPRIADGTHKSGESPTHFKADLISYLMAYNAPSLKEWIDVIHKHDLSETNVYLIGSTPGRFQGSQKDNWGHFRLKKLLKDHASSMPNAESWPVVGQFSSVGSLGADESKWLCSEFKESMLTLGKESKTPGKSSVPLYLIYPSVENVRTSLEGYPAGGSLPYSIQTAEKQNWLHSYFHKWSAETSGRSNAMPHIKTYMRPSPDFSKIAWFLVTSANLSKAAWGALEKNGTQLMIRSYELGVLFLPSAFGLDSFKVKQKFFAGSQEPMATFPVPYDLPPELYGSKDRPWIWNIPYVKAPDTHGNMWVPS
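Compounds were preincubated with Tdp1 (1 nM final) for 15 min at room temperature before substrate (15 nM final) started a 5 min reaction; beads (10 ug/ml final) were then added for 10 min before AlphaScreen detection.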
TGFb inhibitor: qHTS for Inhibitors of TGF-b. HepG2 CAGA-GFP TGF-b/SMAD3 reporter, GFP fluorescence, 18 h; TGF-beta stimulated, 500 pg/mL final. Potency, µM (highest dose often 46.1 µM), hits mostly inhibitors. 410,000 tested, 1.2% active; also: nearly all actives have a fitted effect of over 65% in size
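HEPG2 CAGA-GFP cells (1000/well, DMEM with 1% FBS) were pre-incubated 2 h at 37 degrees C, given compound by pin tool, then stimulated with TGF-beta at 500 pg/mL final for 18 h before per-cell GFP fluorescence imaging.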
DT40 TDP1 no CPT: qHTS for Inhibitors of human tyrosyl-DNA phosphodiesterase 1 (TDP1): qHTS in cells in absence of CPT. DT40 Tdp1-/- hTDP1 cells, no CPT, ATP luminescence, 48 h. Potency, µM (top dose mostly 46.2 µM), hits mostly inhibitors. 420,000 tested, 15% active; also: nearly all actives have a fitted effect of over 55% in size
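Chicken DT40 Tdp1-/- cells complemented with human TDP1, screened without camptothecin (DMSO vehicle only), 400 cells/well. Compounds pin-transferred, cells incubated at 37 °C for at least 48 hr. Growth read as ATP-dependent luminescence (CellTiter-Glo, 30 min at RT).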
IL-1B inflam inh: qHTS for Inhibitors of Inflammasome Signaling: IL-1-beta AlphaLISA Primary Screen. THP-1 LPS/ATP IL-1B secretion, AlphaLISA, 16 h; stronger effect = lower value. activity change, % at 57.5 µM. 360,000 tested, 4.7% active; in the data active = activity change below about -50%; inconclusive = mostly about -30% to -49%
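THP-1 cells pretreated 1 hr with compounds (up to 57.5 uM final), then stimulated with LPS (250 ng/mL final) plus ATP (1.25 mM final); secreted IL-1B measured by AlphaLISA after 16 hr, decreased signal indicating inhibition.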
HepG2 tox: qHTS for Inhibitors of TGF-b: Cytotox Counterscreen. HepG2 CAGA-GFP viability, ATP luminescence, 18 h. Potency, µM (top dose mostly 46.1 µM), most hits filed as cytotoxic. 410,000 tested, 0.76% active. AID 588856, 2011
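CellTiter-Glo luminescence gave cytotoxicity after 18 hours at 37 degrees C. The cells were HepG2 CAGA-GFP in 1% FBS DMEM, stimulated with 500 pg/mL TGF-beta after compound addition. %Activity was normalised to no-cell wells (complete cell-killing) and DMSO (no toxicity), and curves were fitted and classified.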
DT40 TDP1 CPT: qHTS for Inhibitors of human tyrosyl-DNA phosphodiesterase 1 (TDP1): qHTS in cells in presence of CPT. AID 686979, 2013. Potency, µM (doses to about 46.2 µM), usual class: inhibitors. chicken DT40 Tdp1-/-;hTDP1 cells + 20 nM CPT, ATP luminescence, 48 h. 420,000 tested, 12% active; also: nearly all actives have a fitted effect of over 55% in size
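Chicken DT40 Tdp1-/- cells stably complemented with human TDP1 were seeded at 400 cells/well in medium containing 20 nM camptothecin, exposed to pin-transferred compounds, and grown at 37 °C for at least 48 hr. Viability was read as ATP luminescence.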
Each line names hits and unclear results; the compound was inactive in the other large screens. Unless noted, calls follow the shape of the dose curve; as a rule, active = well fitted curve in the direction sought with a large enough effect; inconclusive = small, poorly fitted or top-dose-only effect, or another doubt; inactive = no such curve, though single readings can be large; an effect the other way counts as inactive or inconclusive.

Cc1ccc(C)c(NC(=O)CN(C)C(=O)COc2ncnc3sccc23)c1	none
O=C1OC2(c3cc(Br)c(O)c(Br)c3Oc3c2cc(Br)c(O)c3Br)c2c(Cl)c(Cl)c(Cl)c(Cl)c21	none (no result: TGFb inhibitor, DT40 TDP1 no CPT, IL-1B inflam inh, HepG2 tox, DT40 TDP1 CPT)
COc1cccc(-n2c(SCC(=O)Nc3ccc4c(c3)CCC4)nc3ccccc3c2=O)c1	DT40 TDP1 no CPT 9.2µM, DT40 TDP1 CPT inconclusive
Cc1cc(Nc2ccc(Cl)cc2)nc(NCc2ccccc2)n1	TGFb inhibitor inconclusive, DT40 TDP1 no CPT 8.2µM, IL-1B inflam inh inconclusive, HepG2 tox 11µM, DT40 TDP1 CPT 7.3µM
Cc1ccc(CCNC(=O)c2ccc(NC(=O)N3CCSc4ccccc43)cc2)cc1	DT40 TDP1 no CPT inconclusive, DT40 TDP1 CPT inconclusive (no result: IL-1B inflam inh)
CCn1cc(C(=O)OCC(=O)c2cc(C)n(-c3ccc(OC(F)F)cc3)c2C)c(=O)c2ccc(C)nc21	DT40 TDP1 no CPT 13µM, DT40 TDP1 CPT inconclusive
CC1(C)Oc2ccc3ccc(=O)oc3c2/C(=C/Nc2ccc(O)cc2)C1=O	TGFb inhibitor inconclusive, DT40 TDP1 no CPT inconclusive, IL-1B inflam inh -80.6
CCCCC(C)(O)C/C=C/[C@H]1[C@H](O)CC(=O)[C@@H]1CCCCCCC(=O)OC (some centres undefined)	DT40 TDP1 no CPT 1.5µM, DT40 TDP1 CPT inconclusive (no result: TGFb inhibitor, IL-1B inflam inh, HepG2 tox)
Cn1c(=O)[nH]c(=O)c2c1nc([N+](=O)[O-])n2Cc1ccccc1	TGFb inhibitor 5µM, DT40 TDP1 no CPT 1µM, HepG2 tox 5µM, DT40 TDP1 CPT 0.65µM (no result: IL-1B inflam inh)
CCOC(=O)C(CC)/C(C)=N\NC(=O)c1ccccc1O (centres undefined)	DT40 TDP1 no CPT 23µM, DT40 TDP1 CPT 16µM
CCCCC[C@H](C)N1C[C@H](COCc2ccccc2)Oc2cc(N3CC[C@H](O)C3)ccc2S1(=O)=O	DT40 TDP1 no CPT inconclusive, DT40 TDP1 CPT inconclusive (no result: TDP1 inh, TGFb inhibitor, HepG2 tox)
COc1ccc(N2CCN(CC(=O)Nc3cccc(S(=O)(=O)N4CCOCC4)c3)CC2)cc1	DT40 TDP1 no CPT 9.2µM, DT40 TDP1 CPT inconclusive
COC(=O)c1c(-c2c(Cl)cccc2Cl)noc1C(=O)NNC(=O)N(C)C	none (no result: TDP1 inh)
COC(=O)C(NC=O)C(O)(Cc1ccccc1)C(F)(F)F (centres undefined)	none
Cc1ccc(S(=O)(=O)N2CCN(C(=O)CN3CCN(c4ccc(O)cc4)CC3)CC2)cc1	DT40 TDP1 no CPT inconclusive, DT40 TDP1 CPT inconclusive (no result: TDP1 inh)
CCN(CC(=O)Nc1cc(Cl)ccc1C)C(=O)CCS(=O)(=O)c1ccc(Cl)cc1	DT40 TDP1 no CPT inconclusive, DT40 TDP1 CPT 18.4µM
CCOC(=O)CC1CCCCN1C(=O)c1ccc2nc(CCOC)oc2c1 (centres undefined)	none
COc1ccc(-c2cccc(C(=O)Nc3ccc(OC)c(OC)c3)c2)cc1	none
Cc1ccc(S(=O)(=O)NCCC(=O)Nc2nccs2)cc1	IL-1B inflam inh -64
NS(=O)(=O)c1ccc(CCNC(=O)c2ccccc2-c2ccccc2)cc1	TGFb inhibitor inconclusive
O=C1N/C(=N\N=C\c2cccs2)SC1Cc1cccc(Cl)c1Cl (centres undefined)	DT40 TDP1 no CPT 5.2µM, DT40 TDP1 CPT 3.3µM
CCOCCCN1C(=O)c2[nH]nc(-c3ccccc3O)c2C1c1ccc(CC)cc1 (centres undefined)	TGFb inhibitor inconclusive, DT40 TDP1 no CPT 16µM, HepG2 tox 18µM, DT40 TDP1 CPT 21µM (no result: IL-1B inflam inh)
CCN1CCN(C(=O)Cn2nc(C)c3sc4ccccc4c3c2=O)CC1	none
COC(=O)c1cc(S(=O)(=O)Nc2c(C)cccc2C)cn1C	none (no result: TDP1 inh)
c1ccc(CCNC2=NCCS2)cc1	none
CCOc1ccc(S(=O)(=O)N2CCC(C(=O)NCc3ccco3)CC2)cc1	none
CC(C)Oc1ccc(C(=O)Nc2ncn[nH]2)cc1	none
CCC(=O)N1c2ccc(S(=O)(=O)CCC(=O)N3CCN(c4ccc(F)cc4)CC3)cc2CC1C (centres undefined)	DT40 TDP1 no CPT 13µM, DT40 TDP1 CPT 15µM (no result: IL-1B inflam inh)
CN(C)c1ccc(C=C2C=C(c3ccccc3)OC2=O)cc1	TGFb inhibitor inconclusive, DT40 TDP1 no CPT 10µM, DT40 TDP1 CPT 18µM (no result: TDP1 inh)
O=C(CNC(=O)C(c1ccccc1)c1ccccc1)N/N=C\c1cccc(O)c1	DT40 TDP1 CPT inconclusive
Cc1cc(Oc2ccccc2F)nc(NCc2ccccc2)n1	DT40 TDP1 no CPT inconclusive, DT40 TDP1 CPT inconclusive
CCC(C)(c1nnnn1-c1c(C)cccc1C)N(N=O)c1cccc(C(F)(F)F)c1 (centres undefined)	DT40 TDP1 no CPT 21µM, DT40 TDP1 CPT 26µM
COc1ccc(S(=O)(=O)N2CCCC(C(=O)N3CCCCCC3)C2)cc1 (centres undefined)	DT40 TDP1 no CPT 18µM, DT40 TDP1 CPT inconclusive
O=C(CS(=O)Cc1ccco1)NC/C=C\COc1cc(CN2CCCCC2)ccn1 (centres undefined)	none (no result: TDP1 inh, TGFb inhibitor, IL-1B inflam inh, HepG2 tox)
Nc1ccccc1SCC(=O)Nc1ccc2c(c1)OCO2	none
O=C(c1ccc(S(=O)(=O)N2CCCC2)cc1)N1CCN(c2cccc(Cl)c2)CC1	DT40 TDP1 no CPT 18.4µM, DT40 TDP1 CPT 23.1µM
